# Reference: PubChem BioAssay AID1486 (The Scripps Research Institute Molecular Screening Center, 2009)
# Hit rate of the full screen: of about 220,000 compounds, about 2,400 (1.1%) were called active. This is one part of a sample in which actives are shown more often than they occur.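 The calls were made as follows: active = inhibition above a per-campaign cutoff, the mean inhibition of all tested compounds plus 3 SD (cut at about 27% in these data); inactive = the rest.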
# Assay: growth loss in parental Ba/F3 cells – cell-based, murine pro-B, CellTiter-Glo luminescence, counter-screen for JAK2V617F inhibitor project (AID 1486);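 also: 0% = DMSO wells and 100% = JAK Inhibitor I control wells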
# Conditions: Ba/F3 parental viability, CellTiter-Glo ATP luminescence; at 5.6 µM; hits give high values
row,SMILES,inhibition
1,Cc1cc(CNC(=O)c2cccc([N+](=O)[O-])c2)c2ccccc2n1,-2.87% (inactive)
2,Cc1c(Cl)c([N+](=O)[O-])nn1CC(=O)NCC1CCCO1 (centres undefined),-0.44% (inactive)
3,CCOC(=O)N1CCN(C(=O)C2CCN(Cc3ccc(OC)cc3OC)CC2)CC1,3.57% (inactive)
4,Cn1c(=O)c2c(nc(NCCc3ccccc3)n2Cc2ccccc2)n(C)c1=O,6.77% (inactive)
5,COc1ccc(C2=NOC(C(=O)NCc3ccco3)C2)cc1OC (centres undefined),64.1% (active)
6,CCCCN(C(=O)c1ccc(OC(F)(F)F)cc1)c1c(N)n(CCC)c(=O)[nH]c1=O,3.34% (inactive)
7,Cc1nc(-c2ccccc2)cn2c1nc1ccccc12,6.83% (inactive)
8,CC(C)OCCCNc1ncnc2c1[nH]c1ccc(F)cc12,69.9% (active)
9,CC(C)(C)c1nnc(NC(=O)C2c3ccccc3Oc3ccccc32)s1,0.88% (inactive)
10,Cc1nn(-c2ccccc2)c(-n2cccc2)c1C(=O)O,7.83% (inactive)
11,CCOC(=O)c1c(-c2ccc(C)cc2)csc1/N=C(\C)C1=C(O)c2ccccc2C1=O,-0.41% (inactive)
12,Cn1ccc(=Nc2ccc(NC(=O)c3ccc(N=c4ccn(C)c5ccc([N+](=O)[O-])cc45)cc3)cc2)cc1,29.7% (active)
13,COc1ccc(OCC(=O)NNC(=O)c2cccc(C)c2)cc1,1.18% (inactive)
14,COc1ccc(C(=O)NN(C)c2nc(-c3ccccc3)cc(C)c2S(C)(=O)=O)cc1,6.2% (inactive)
15,CN(CC(=O)NC1CCCC1)S(=O)(=O)c1cnc[nH]1,-0.47% (inactive)
16,Cc1ccc(Oc2ccc(N)cc2)cc1,2.65% (inactive)
17,CCOc1cc(C(=O)N2CCc3cc(OC)c(OC)cc3C2)ccc1OC(F)F,78.2% (active)
18,CSc1nc(N(C)NC(=O)c2cccc(C)c2)c2ccccc2n1,90.9% (active)
19,COc1ccc(C(=O)C[n+]2ccc(N)c(C)c2C)cc1,74.6% (active)
20,CC12CCC(C(=O)N(NC(=O)c3ccccc3O)C1=O)C2(C)C (centres undefined),8.25% (inactive)

row,SMILES,inhibition
1,COc1ccc(NS(=O)(=O)c2ccc(NC(=O)c3ccc(N(C)S(C)(=O)=O)cc3)cc2)cc1,5.44% (inactive)
2,CCCCCCCC(=O)OC(CN1CCCCCC1)CN1CCCC1=O (centres undefined),2.21% (inactive)
3,Cc1ccc(OCC(=O)N/N=C\c2ccco2)c(C)c1,-2.78% (inactive)
4,O=C(CNS(=O)(=O)c1ccccc1)NCC(=O)OCc1ccccc1F,8.12% (inactive)
5,CSC(=S)N/N=C/c1c[nH]c2ccccc12,3.36% (inactive)
6,Cc1nc2ccccc2nc(=O)c1NNc1ccc([N+](=O)[O-])cc1,4.24% (inactive)
7,COc1cc(OC)cc(C(=O)N[C@H](C(=O)Nc2nc3ccccc3[nH]2)C(C)C)c1,16.4% (inactive)
8,NC1=NC2(CCCCC2)N(c2ccc(F)cc2F)C(N)=N1,5.17% (inactive)
9,CC1(C)CC(=O)C=C(N2CCCC2)C1,-2.25% (inactive)
10,CC(=O)Nc1ccc(/C=N/Nc2ccc(C(=O)c3c(C)cc4ccccn34)cc2[N+](=O)[O-])cc1,-11.2% (inactive)
11,Cc1ccc(CNC(=O)C2CC(c3ccccc3[N+](=O)[O-])=NO2)o1 (centres undefined),0.33% (inactive)
12,CC(NC(=S)Nc1ccccc1)C(c1cccs1)N1CCOCC1 (centres undefined),-4.02% (inactive)
13,Cc1ccc2nc(C)cc(N/N=C/c3ccc(F)cc3)c2c1,8.42% (inactive)
14,CN(Cc1ccccc1)C(=O)CCc1ccccc1,1.56% (inactive)
15,O=C1/C(=C\c2ccsc2)NC(=S)N1c1ccccc1,1.31% (inactive)
16,Cc1ccc(C(=O)Nc2nc(N)n(-c3ccccc3)n2)cc1,-1.21% (inactive)
17,CCOc1ccc(Br)cc1CSC(=N)N,6.11% (inactive)
18,O=C(Nc1cc(N2CCOCC2)ncn1)NC1(C(F)(F)F)Oc2ccc(Cl)cc2O1 (centres undefined),42.3% (active)
19,O=C(Cc1ccc2c(c1)CCCC2)Nc1ccccc1Cl,6.44% (inactive)
20,Cc1cc(C(=O)CSc2nc(N)cc(=O)[nH]2)c(C)n1Cc1ccco1,33.8% (active)

row,SMILES,inhibition
1,COc1cccc(Cn2cnc3c([N+](=O)[O-])c(C)c(C)cc32)c1,9.27% (inactive)
2,Cc1cc(N/N=C\c2ccc(Br)cc2)nc(-n2nc(C)cc2C)n1,0.24% (inactive)
3,Cc1ccc(CN(C)CC(=O)Nc2cccc([N+](=O)[O-])c2)o1,1.42% (inactive)
4,CC(=O)c1ccc(Oc2cc(C)nc(-n3nc(C)cc3C)n2)cc1,73.9% (active)
5,COc1cc2c(cc1O)[C@H](Cc1ccc(Oc3cc(C[C@@H]4NCCc5cc(OC)c(O)cc54)ccc3O)cc1)NCC2,5.61% (inactive)
6,S=c1[nH]nc(-c2ccccc2)n1/N=C/c1c[nH]c2ccccc12,0.81% (inactive)
7,CC(=O)Nc1ccc(Nc2c3ccccc3nc3ccccc23)cc1,97.3% (active)
8,CSC1=NCCN1C(=O)Cc1cccc2ccccc12,2.66% (inactive)
9,Cc1cc(C)c(C(N)=O)c(Cl)n1,1.66% (inactive)
10,CCCCCc1ccc(-c2ccc(OCC)cc2)nc1,3.47% (inactive)
11,CCCNC(=O)OC[C@H]1O[C@H](CCO/N=C/[C@@H](NS(=O)(=O)c2ccc(C)cc2)[C@H](C)/C=C/CC(=O)OC)C=C[C@@H]1Oc1ccc(OC)cc1,1.98% (inactive)
12,Cc1csc(NC(=O)c2ccc(-c3ccc(Cl)cc3Cl)o2)n1,5.38% (inactive)
13,Cc1ccc(Oc2nc(-c3ccccn3)nc3ccccc23)cc1,-1.39% (inactive)
14,Cc1cc([N+](=O)[O-])ccc1NC(=O)c1ccc(NC(=O)C(C)C)cc1,6.88% (inactive)
15,CCCCCCn1c(CN2CCCCC2)nc2c1c(=O)n(C)c(=O)n2C,2.14% (inactive)
16,CN(Cc1cccnc1)C(=O)c1cc(COc2ccc3ncccc3c2)on1,84.6% (active)
17,CN1/C(=C\C=C2\N=C(c3ccc(F)cc3)OC2=O)C(C)(C)c2ccccc21,30.4% (active)
18,COc1cccc(C(O)Cc2nc3ccccc3n2C)c1OC (centres undefined),0.12% (inactive)
19,Cc1cc(=O)[nH]c(SCC(=O)Nc2ccc(Br)cc2)n1,-7.26% (inactive)
